# Laboratory results taken from ChEMBL document CHEMBL1857833, “Screening and optimization of specific chemical series against human African Trypanosomiasis (HAT)”.
# In all, about 4,400 compounds went through this assay and about 390 (8.9%) showed an effect of 50% or more. Many of the other results were omitted from the sample, so strong results are more common in it than they were.
# Tested on: Trypanosoma brucei
# Assay: DNDI: Inhibition of Human African Trypanosomiasis, SBRI 427, in vitro at 2 ug.mL-1
# Format: functional
row,Compound,% inhibition [%]
1,Cc1ccc(Oc2nc(C)ccc2/C(=N/O)NC2CCCC2)cc1,97
2,COc1cccc(CN/C(=N\O)c2cccnc2Oc2c(F)cccc2F)c1,17
3,CSc1ccc(Oc2ncccc2/C(=N/O)NCc2ccccn2)cc1C,2
4,Cc1cn(Cc2coc(-c3ccc(F)cc3)n2)cn1,9
5,CCOc1ccccc1CN/C(=N\O)c1cccnc1Oc1cc(Cl)ccc1Cl,100
6,CN(/C(=N\O)c1cccnc1Oc1ccc(F)cc1Cl)C1CCCCC1,7
7,COc1ccc(Oc2ncccc2/C(=N/O)Nc2ccc(C(C)C)cc2)cc1,-14
8,Cc1ccc(/C(=N/O)NC2CC2)c(Oc2ccc3ccccc3c2)n1,16
9,c1ccc2c(-c3nc(CN4CCC(N5CCCC5)CC4)co3)cccc2c1,35
10,O/N=C(\NCC1CCCO1)c1ccc(Oc2ccc3oc4ccccc4c3c2)nc1 (configuration not stated),-8
11,CCOc1ccccc1-c1nc(Cn2ccnc2CC)co1,-1
12,O/N=C(\NCC1CCCCC1)c1ccc(Oc2ccc(-n3ccnc3)cc2)nc1,78
13,CN(/C(=N\O)c1ccnc(Oc2ccc(F)c(Cl)c2)c1)C1CCCCC1,94
14,CSc1ccc(Oc2ccc(/C(=N/O)NCc3ccccc3F)cn2)cc1,95
15,CCOc1ccc(-c2nc(CN(C)CC#N)co2)cc1,4
16,COc1ccc(CN/C(=N\O)c2ccnc(Oc3ccc(C)c4c3CCC4)c2)cc1,21
17,CC(C)(C)COc1ncccc1/C(=N/O)N1CCCCCC1,8
18,C#CCNCc1coc(-c2ccc(OC)cc2)n1,-25
19,COc1ccc(Oc2nc(C)ccc2/C(=N/O)N(C)c2ccccc2)cc1,-6

row,Compound,% inhibition [%]
1,COc1cccc(-c2nc(Cn3nc(N)cc3C)co2)c1,18
2,CC(C)c1ccc(NCc2coc(-c3ccc(F)cc3)n2)cc1,7
3,Cc1ccc(/C(=N/O)NC(C)C)c(Oc2cccc3ccc(C)nc23)n1,31
4,COCCN(/C(=N\O)c1ccc(C)nc1Oc1ccc(SC)c(C)c1)C(C)C,9
5,Clc1ccc(-c2nc(CNCCN3CCOCC3)co2)c(Cl)c1,0
6,CN(Cc1coc(-c2cccc(F)c2)n1)Cc1cccc2ccccc12,-3
7,Oc1ccc(-c2nc(CNC3CCCCCC3)co2)cc1,16
8,CCC(C)(C)N/C(=N\O)c1cccnc1Oc1ccc2ccccc2c1,99
9,CC1CCC(N/C(=N\O)c2cccnc2Oc2ccccc2Cl)CC1 (configuration not stated),99
10,CSc1ccccc1Oc1ncccc1/C(=N/O)Nc1ccccc1,71
11,COc1ccccc1Oc1ncccc1/C(=N/O)NC1CCCC1,99
12,CC(C)Oc1ccccc1Oc1ncccc1/C(=N/O)NCc1ccncc1,7
13,Cc1ccc(/C(=N/O)N(C)Cc2cccnc2)c(OCc2ccccc2F)n1,0
14,Clc1ccccc1-c1nc(CN2CCCCCCC2)co1,14
15,Cc1ccc(/C(=N/O)NCC(C)C)c(Oc2cccc(C(C)C)c2)n1,3
16,CC(C)CN/C(=N\O)c1cccnc1Oc1ccccc1,17
17,O/N=C(/c1ccnc(Oc2ccc(F)c(Cl)c2)c1)N1CCCCC1,8
18,CC1CCCC(NCc2coc(-c3cccc(F)c3)n2)C1C (configuration not stated),10
19,Cc1ccc(/C(=N/O)NC2CC(C)CC(C)(C)C2)c(Oc2cc(Cl)ccc2Cl)n1 (configuration not stated),7

row,Compound,% inhibition [%]
1,Cc1ccc(/C(=N/O)N(C)Cc2ccco2)c(Oc2cccc(C(C)C)c2)n1,67
2,Cc1ccc(/C(=N/O)N(C)Cc2ccco2)c(Oc2cc(Cl)ccc2Cl)n1,13
3,COc1cc(-c2nc(Cn3cnc(C)c3)co2)cc(OC)c1OC,-15
4,Cc1ccc(/C(=N/O)NC2CCCCC2)c(Oc2ccc3ccccc3c2)n1,97
5,CCOc1ccc(Oc2cc(/C(=N/O)NCC3CCCCC3)ccn2)cc1,33
6,Clc1cccc(N2CCN(Cc3coc(-c4ccco4)n3)CC2)c1,10
7,COc1ccc(-c2nc(CNCc3ccc(C(C)(C)C)cc3)co2)cc1,4
8,O/N=C(\NCc1ccccc1)c1ccc(Oc2cc(Cl)ccc2Cl)nc1,31
9,COc1ccc(CN/C(=N\O)c2ccc(Oc3cccc4c3CCCC4)nc2)cc1,32
10,CC(C)N/C(=N\O)c1cccnc1Oc1ccc(-n2cncn2)cc1,42
11,Cc1ccc(/C(N)=N/O)c(Oc2ccc(C(C)C)cc2)n1,31
12,Cc1ccc(/C(=N/O)N2CCCCCC2)c(Oc2cccc(C(C)C)c2)n1,14
13,Brc1ccc(-c2nc(CNC3CCN(Cc4ccccc4)CC3)co2)cc1,58
14,CC(C)(C)c1ccc(-c2nc(CNC3CCN(Cc4ccccc4)C3)co2)cc1 (configuration not stated),55
15,CC(C)c1ccc(N/C(=N\O)c2ccc(Oc3ccc(-n4ccnc4)cc3)nc2)cc1,11
16,CCc1ccc(Oc2ncccc2/C(=N/O)NCc2ccccc2C)cc1,99
17,CCOC(=O)C1CCN(Cc2coc(-c3cccc(OC)c3)n2)CC1,37
18,CCN(CC)CCNCc1coc(-c2ccccc2Cl)n1,-11
19,COc1cccc(-c2nc(CN(C)CCc3ccccc3)co2)c1,1
